Results from PubChem BioAssay (NCI).
This is part of a sample that, as a whole, favours compounds with a hit. Of some 79,000 tested, about 15% had one in any assay. Calls of active or inactive are those of the source. Rule as the data show it: active = growth inhibition above about 70%; inactive = the rest.

Tests used:
[1] = NCI Yeast Anticancer Drug Screen. Data for the rad52 strain (AID 147);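 also: 0% = growth of vehicle-treated control cultures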; conditions: S. cerevisiae rad52 mutant growth inhibition, hits give high values
In short: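 Growth of repair-deficient yeast cells was compared between compound-treated and vehicle-treated cultures to give percent inhibition.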

[2] = NCI Yeast Anticancer Drug Screen. Data for the wt1 strain (AID 149);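 also: 0% = growth of vehicle-treated wt1 cultures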; conditions: S. cerevisiae wt1 strain (SPY 50644) growth inhibition, hits give high values
In short: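 Vehicle-normalised growth inhibition; strain wt1; compound exposure.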

[3] = NCI Yeast Anticancer Drug Screen. Data for the rad50EPP+ strain (AID 151);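 also: 0% = growth of vehicle-treated control cultures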; conditions: S. cerevisiae rad50 mutant strain, hits give high values
In short: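 Measured: growth inhibition of rad50EPP+ yeast. Reference: vehicle-treated controls. Screen uses strains with defined genetic alterations in DNA damage repair or cell cycle control.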

[4] = NCI Yeast Anticancer Drug Screen. Data for the mgt1 strain (AID 153); conditions: S. cerevisiae mgt1 mutant growth inhibition, hits give high values
In short: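 Compounds were applied to mgt1 mutant yeast, and growth was then compared against vehicle-treated control cultures to give percent inhibition.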

[5] = NCI Yeast Anticancer Drug Screen. Data for the rad50 strain (AID 155);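 also: 0% = growth of vehicle-only cultures of the same strain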; conditions: S. cerevisiae rad50 strain growth inhibition, hits give high values
In short: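 A DNA repair-deficient yeast mutant serves as the test organism; compound-induced growth inhibition is calculated against vehicle-treated cells.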

[6] = NCI Yeast Anticancer Drug Screen. Data for the mec2-1 strain (AID 157); conditions: S. cerevisiae mec2-1 strain, hits give high values
In short: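 Compounds were applied to mec2-1 yeast cells. Their growth was then compared with that of vehicle-treated cultures to give growth inhibition.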

[7] = NCI Yeast Anticancer Drug Screen. Data for the rad14 strain (AID 159);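 also: 0% = growth of vehicle-treated control cultures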; conditions: S. cerevisiae rad14 strain growth inhibition, hits give high values
In short: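 Vehicle-treated cultures served as the baseline for growth inhibition of a DNA repair-mutant yeast strain exposed to each compound.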

[8] = NCI Yeast Anticancer Drug Screen. Data for the sgs1 mgt1 strain (AID 161);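 also: 0% = growth of cultures given vehicle only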; conditions: S. cerevisiae sgs1 mgt1 strain, hits give high values
In short: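 Compounds are added to genetically altered yeast, and growth is compared with cultures given vehicle alone to give percent inhibition.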

[9] = NCI Yeast Anticancer Drug Screen. Data for the CLN2oe strain (AID 163);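 also: 0% = growth of vehicle-only control cultures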; conditions: S. cerevisiae CLN2oe strain, hits give high values
In short: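 Cells of an engineered yeast line with disturbed cell-cycle regulation are treated with compound. Inhibition of growth is then calculated relative to the vehicle-treated reference.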

[10] = NCI Yeast Anticancer Drug Screen. Data for the cln2 rad14 strain (AID 165);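 also: 0% = growth equal to vehicle treated cultures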; conditions: S. cerevisiae cln2 rad14 strain, hits give high values
In short: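 Strain: cln2 rad14 yeast, altered in cell cycle control and DNA damage repair. Read-out: growth inhibition vs vehicle.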

[11] = NCI Yeast Anticancer Drug Screen. Data for the bub3 strain (AID 167); conditions: S. cerevisiae bub3 mutant strain, hits give high values
In short: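 Inhibition values come from growth of compound-treated mutant yeast normalised to vehicle-treated controls.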

[12] = NCI Yeast Anticancer Drug Screen. Data for the wt2 strain (AID 169);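 also: 0% = growth of vehicle-treated yeast cultures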; conditions: S. cerevisiae wt2 strain growth inhibition, hits give high values
In short: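 Growth of compound-treated yeast is measured and expressed as inhibition relative to vehicle-only controls.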

[13] = NCI Yeast Anticancer Drug Screen. Data for the mlh1 strain (AID 171);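 also: 0% = growth of vehicle-treated control cultures of the same strain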; conditions: S. cerevisiae mlh1 strain growth inhibition, hits give high values
In short: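 Test agents were incubated with yeast bearing a defined DNA damage repair or cell cycle control alteration; values are growth inhibition normalised to vehicle-treated cultures.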

[14] = NCI Yeast Anticancer Drug Screen. Data for the mlh1 rad18 strain (AID 175); conditions: S. cerevisiae mlh1 rad18 strain growth inhibition, hits give high values
In short: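 A repair-deficient yeast strain is exposed to test compound, and growth is scored relative to vehicle-treated controls.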

[15] = NCI Yeast Anticancer Drug Screen. Data for the rad18 strain (AID 177); conditions: S. cerevisiae rad18 mutant growth inhibition, hits give high values
In short: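 DNA-repair-defective yeast; compound treatment; growth inhibition scored against vehicle.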

[16] = at 5.0 µM (retest, dose inferred, filed as 0.5)
[17] = at 50.0 µM (retest, dose inferred, filed as 5.0)

Measured: growth inhibition

CN(C)CCNC(=O)c1cccc2c1Oc1c(cccc1[N+](=O)[O-])O2
inactive: [1]; at 1.2 µM -20% | [1]; at 3.7 µM -21% | [1]; at 11.0 µM -12% | [1]; at 33.0 µM 59% | [2]; at 1.2 µM -13% | [2]; at 3.7 µM -20% | [2]; at 11.0 µM -14% | [2]; at 33.0 µM -12% | [2]; at 100.0 µM 29% | [3]; at 1.2 µM 0% | [3]; at 3.7 µM 9% | [3]; at 11.0 µM 3% | [3]; at 33.0 µM 26% | [3]; at 100.0 µM 68% | [4]; at 1.2 µM 9% | [4]; at 3.7 µM 17% | [4]; at 11.0 µM 16% | [4]; at 33.0 µM 30% | [4]; at 100.0 µM 60% | [5]; at 1.2 µM 6% | [5]; at 3.7 µM 10% | [5]; [16] 29% | [5]; at 11.0 µM 24% | [5]; at 50.0 µM 32.6% | [6]; at 1.2 µM -12% | [6]; at 3.7 µM -23% | [6]; [16] -7% | [6]; at 11.0 µM -20% | [6]; at 33.0 µM -9% | [6]; [17] 16% | [6]; at 50.0 µM 7.85% | [6]; at 100.0 µM 56% | [7]; at 1.2 µM -12% | [7]; at 3.7 µM -12% | [7]; at 11.0 µM -10% | [7]; at 33.0 µM -8% | [7]; at 100.0 µM 40% | [8]; [16] 11% | [8]; [17] 16% | [8]; at 50.0 µM 11.5% | [9]; at 1.2 µM 24% | [9]; at 3.7 µM 12% | [9]; at 11.0 µM 20% | [9]; at 33.0 µM 6% | [9]; at 100.0 µM 58% | [10]; [16] 47% | [10]; [17] 38% | [10]; at 50.0 µM 14.4% | [11]; at 1.2 µM 25% | [11]; at 3.7 µM 31% | [11]; [16] 20% | [11]; at 11.0 µM 13% | [11]; at 33.0 µM 26% | [11]; [17] 29% | [11]; at 50.0 µM 0.95% | [12]; at 1.2 µM -37% | [12]; at 3.7 µM -27% | [12]; at 11.0 µM -40% | [12]; at 33.0 µM -37% | [12]; at 100.0 µM 26% | [13]; at 1.2 µM 15% | [13]; at 3.7 µM 13% | [13]; at 11.0 µM 18% | [13]; at 33.0 µM 38% | [14]; [16] 15% | [14]; [17] 29% | [14]; at 50.0 µM 18.4% | [15]; at 1.2 µM -3% | [15]; at 3.7 µM 0% | [15]; at 11.0 µM -5% | [15]; at 33.0 µM 13% | [15]; at 100.0 µM 69%
active: [1]; at 100.0 µM 93% | [5]; at 33.0 µM 76% | [5]; [17] 72% | [5]; at 100.0 µM 95% | [11]; at 100.0 µM 74% | [13]; at 100.0 µM 75%
